Potency and outcome data for ten compounds are collected here from PubChem BioAssay (Tox21).

A short description of test [1]: qHTS assay to identify aromatase inhibitors - cell viability counter screen (AID 743084).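 Further: cells stimulated with testosterone during compound exposure; nearly all actives have a fitted effect of over 55% in size.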
Test [2] deals with Aryl hydrocarbon receptor (Homo sapiens) (UniProt P35869). As to the kind of experiment: qHTS assay to identify small molecule that activate the aryl hydrocarbon receptor (AhR) signaling pathway (AID 743085). Further: nearly all actives have a fitted effect of over 15% in size. Further: potency means the concentration at half of the fitted maximal effect.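 On activation: HG2L7.5c1 human HepG2 liver cells with stably integrated DRE-driven firefly reporter; series mostly up to about 70 µM.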 The method in brief:
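AhR agonist activity is inferred from enhanced light output of a DRE-controlled firefly luciferase reporter in HepG2 cells, measured with ONE-Glo following 24 h treatment at 37C.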

Test [3] is described as follows: qHTS assay to identify small molecule that activate the aryl hydrocarbon receptor (AhR) signaling pathway - cell viability counter screen (AID 743086).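 Further: HepG2 liver cells carrying the AhR DRE luciferase reporter; series mostly up to about 70 µM; nearly all actives have a fitted effect of over 45% in size.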 The method in brief: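 HepG2-AhR-luc (HG2L7.5c1) cells, 4000/well, were preincubated 5 h at 37C, exposed to compound in qHTS format for 24 hr at 37C, then given CellTiter-Fluor for 30 min; viability was read as fluorescence in the reporter wells.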

Test [4] concerns the target Peroxisome proliferator-activated receptor gamma (Homo sapiens) (UniProt P37231). In words: qHTS assay to identify small molecule agonists of the peroxisome proliferator-activated receptor gamma (PPARg) signaling pathway (AID 743094; active means well fitted activation curve with a large enough effect in the signal ratio in the repeat runs, not every such curve was filed as active; the % refers to the signal ratio). The gist of the method:
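Agonist activity was taken from a beta-lactamase reporter (FRET substrate, 1 h at room temperature) in HEK293H cells carrying a PPARg UAS-bla construct. Compounds in DMSO were incubated 17 h at 37C after a 5 h cell pre-incubation.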
For orientation: In qHTS, concentration-response curves come from the screen itself.

Test [5] in a line: qHTS assay for small molecule agonists of the antioxidant response element (ARE) signaling pathway (AID 743202; active means well fitted activation curve with a large enough effect in the signal ratio in the repeat runs, not every such curve was filed as active; the % refers to the signal ratio). The method in brief:
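Following a 16 h, 37 C exposure of reporter HepG2 cells (ARE-driven beta-lactamase, 2,000 cells/well) to compounds, FRET substrate was applied for 2 h at room temperature and fluorescence intensity recorded.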

Test [6] is described as follows: qHTS assay for small molecule agonists of the antioxidant response element (ARE) signaling pathway - cell viability counter screen (AID 743203; calls by dose curve; further: nearly all actives have a fitted effect of over 55% in size). The method in brief:
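Viability counter screen: CellTiter-Glo luminescence, read after 30 min at room temperature, in ARE-bla HepG2 wells. Compound exposure lasted 16 h at 37C/5% CO2, following a 5 h pre-incubation of the cells after plating.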

Test [7] in a line: qHTS assay for small molecule activators of the heat shock response signaling pathway - cell viability counter screen (AID 743209). Further: nearly all actives have a fitted effect of over 50% in size. The gist of the method: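 Cytotoxicity counter screen run in the same wells as the heat-shock bla reporter assay: HeLa HSE-bla cells, 5 h compound exposure at 37 C, viability read by CellTiter-Glo luminescence.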
Test [8] is described as follows: qHTS assay for small molecule activators of the heat shock response signaling pathway (AID 743210; active means well fitted activation curve with a large enough effect in the signal ratio in the repeat runs, with a control signal flat, not every such curve was filed as active; the % refers to the signal ratio; further: series mostly up to about 63 µM). The method in brief: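 Heat shock element–beta-lactamase HeLa reporter cells; qHTS with compounds for 5 h at 37 C; detection by FRET substrate fluorescence after 2.5 h at RT.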
For test [9], the target named is Peroxisome proliferator-activated receptor delta (Homo sapiens) (UniProt Q03181). In words: qHTS assay to identify small molecule agonists of the peroxisome proliferator-activated receptor delta (PPARd) signaling pathway (AID 743212; calls by dose curve). The method in brief:
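Beta-lactamase reporter read by fluorescence (LiveBLAzer B/G FRET, 2 h, room temperature). Test agents, in DMSO, incubated at 37 C with PPARd-bla HEK293H cells.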

The nature of test [10]: qHTS assay to identify small molecule antagonists of the peroxisome proliferator-activated receptor delta (PPARd) signaling pathway - cell viability counter screen (AID 743213). Further: nearly all actives have a fitted effect of over 50% in size. The gist of the method: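 Luminescence from CellTiter-Glo, added after the bla read and incubated 30 min at room temperature, gives viability of HEK293H PPARd-bla cells exposed to compounds for 17 h at 37 C with 300 nM L165041.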

Test [11] addresses Peroxisome proliferator-activated receptor delta (Homo sapiens) (UniProt Q03181). As to the kind of experiment: qHTS assay to identify small molecule antagonists of the peroxisome proliferator-activated receptor delta (PPARd) signaling pathway (AID 743215; active means well fitted inhibition curve with a large enough effect in the signal ratio in the repeat runs, not every such curve was filed as active; the % refers to the signal ratio;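 further: cells stimulated with agonist L165041 at 300 nM final during compound exposure; series mostly up to about 62 µM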). The gist of the method:
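Agonist L165041 (300 nM final) added with compound to PPARd-bla HEK293H UAS-bla reporter cells; 17 h incubation at 37 C. Read-out: LiveBLAzer FRET substrate, 2 h at room temperature, fluorescence intensity.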

Test [12] can be described thus: qHTS assay to identify small molecule antagonists of the farnesoid-X-receptor (FXR) signaling pathway - cell viability counter screen (AID 743221; active means well fitted cell-killing curve with a large enough effect in the repeat runs, not every such curve was filed as active; further: nearly all actives have a fitted effect of over 50% in size). The method in brief: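 After a 5 h settling period, FXR-bla HEK 293T cells receive compound and chenodeoxycholic acid (50 uM final) and incubate 16 h at 37 C; CellTiter-Glo luminescence, read after 30 min at room temperature, reports cell viability.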

Test [13] has as its target Vitamin D3 receptor (Homo sapiens) (UniProt P11473). In words: qHTS assay to identify small molecule agonists of the vitamin D receptor (VDR) signaling pathway (AID 743222; calls by dose curve). The gist of the method:
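Agonist mode, beta-lactamase reporter: fluorescence from LiveBLAzer B/G FRET substrate (2 h, room temperature) read after 16 h compound treatment at 37 C of VDR-bla cells, which were pre-incubated 4 h after seeding.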

Test [14] can be described thus: qHTS assay to identify small molecule antagonists of the peroxisome proliferator-activated receptor gamma (PPARg) signaling pathway - cell viability counter screen (AID 743194). Further: nearly all actives have a fitted effect of over 55% in size. The gist of the method:
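PPARg-UAS-bla HEK293H cells were plated, rested 5 h at 37 C, then treated with compounds plus rosiglitazone (50 nM final) for 17 h at 37 C; viability was then read by CellTiter-Glo luminescence after 30 min at room temperature.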

A short description of test [15]: qHTS assay to identify small molecule agonists of the peroxisome proliferator-activated receptor delta (PPARd) signaling pathway - cell viability counter screen (AID 743211). Further: nearly all actives have a fitted effect of over 55% in size. The gist of the method:
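qHTS cell viability: PPARd-bla HEK293H; 17 h cpd, 37C; CellTiter-Glo, luminescence at 30 min RT.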

Test [16] has as its target Bile acid receptor (Homo sapiens) (UniProt Q96RI1). As to the kind of experiment: qHTS assay to identify small molecule antagonists of the farnesoid-X-receptor (FXR) signaling pathway (AID 743217; active means well fitted inhibition curve with a large enough effect in the signal ratio in the repeat runs, not every such curve was filed as active; the % refers to the signal ratio). The gist of the method: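 Antagonist mode: chenodeoxycholic acid at 50 uM final stimulates a UAS-driven beta-lactamase reporter in HEK 293T FXR-bla cells during 16 h, 37C compound exposure. Read-out is FRET substrate fluorescence after 2 h at room temperature.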

Test [17] in a line: qHTS assay to identify small molecule agonists of the farnesoid-X-receptor (FXR) signaling pathway - cell viability counter screen (AID 743218). Further: nearly all actives have a fitted effect of over 45% in size. The gist of the method:
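Viability counter screen in the same wells: CellTiter-Glo luminescence, 30 min room-temperature incubation, measured after the beta-lactamase read. Cells were GeneBLAzer FXR-UAS-bla HEK 293T, compound-treated 16 h at 37C.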

The target in test [18] is Bile acid receptor (Homo sapiens) (UniProt Q96RI1). In words: qHTS assay to identify small molecule agonists of the farnesoid-X-receptor (FXR) signaling pathway (AID 743220; active means well fitted activation curve with a large enough effect in the signal ratio in the repeat runs, not every such curve was filed as active; the % refers to the signal ratio). The method in brief:
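FXR-UAS-bla HEK 293T cells carrying a UAS-driven beta-lactamase reporter were plated for 5 h at 37C/5% CO2, then exposed to DMSO-dissolved Tox21 10K compounds for 16 h at 37C. A LiveBLAzer B/G FRET substrate was loaded for 2 h at room temperature before fluorescence reading.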

The target in test [19] is Vitamin D3 receptor (Homo sapiens) (UniProt P11473). In words: qHTS assay to identify small molecule antagonists of the vitamin D receptor (VDR) signaling pathway (AID 743223; active means well fitted inhibition curve with a large enough effect in the signal ratio in the repeat runs, not every such curve was filed as active; the % refers to the signal ratio). The method in brief:
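Reporter line VDR-bla; stimulus 1alpha,25-(OH)2 vitamin D3, 3 nM final; compound co-addition, 16 h 37C/5% CO2; LiveBLAzer B/G substrate 2 h RT; fluorescence intensity.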

Test [20] has as its target Peroxisome proliferator-activated receptor gamma (Homo sapiens) (UniProt P37231). As to the kind of experiment: qHTS assay to identify small molecule antagonists of the peroxisome proliferator-activated receptor gamma (PPARg) signaling pathway (AID 743191; calls by dose curve; further: series mostly up to about 63 µM; nearly all actives have a fitted effect of over 30% in size). The method in brief: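 GeneBLAzer PPARg UAS-bla HEK293H cells carrying a UAS-driven beta-lactamase reporter were plated at 3000 cells/well, preincubated 5 h at 37C, then given compound for 17 h at 37C; LiveBLAzer B/G FRET substrate was read after 1 h at room temperature.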

Inconclusive results are not listed. A number with no mark means an inactive call. Activity calls are given as the source filed them. Unless noted, the call rests on the fitted dose curve; in most records, active means well fitted curve in the direction sought with a large enough effect in the repeat runs; inconclusive means weak or mixed curves; inactive means no such curve, though single readings can be large; an effect the other way counts as inactive or inconclusive.

Sequence of Bile acid receptor (Homo sapiens) (Q96RI1 whole entry, looked up): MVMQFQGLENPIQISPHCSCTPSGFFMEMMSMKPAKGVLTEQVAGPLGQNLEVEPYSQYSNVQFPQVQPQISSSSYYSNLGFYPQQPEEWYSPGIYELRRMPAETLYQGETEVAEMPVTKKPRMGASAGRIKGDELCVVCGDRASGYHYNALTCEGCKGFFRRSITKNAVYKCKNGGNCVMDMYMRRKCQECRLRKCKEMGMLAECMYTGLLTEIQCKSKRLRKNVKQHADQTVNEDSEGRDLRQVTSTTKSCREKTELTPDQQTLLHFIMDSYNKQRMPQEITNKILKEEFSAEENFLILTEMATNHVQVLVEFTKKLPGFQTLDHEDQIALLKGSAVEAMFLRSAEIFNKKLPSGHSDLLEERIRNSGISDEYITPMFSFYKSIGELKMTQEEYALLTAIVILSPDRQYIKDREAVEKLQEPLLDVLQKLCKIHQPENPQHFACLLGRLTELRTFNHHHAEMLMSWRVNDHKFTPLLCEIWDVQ
Sequence of Aryl hydrocarbon receptor (Homo sapiens) (P35869 whole entry, looked up): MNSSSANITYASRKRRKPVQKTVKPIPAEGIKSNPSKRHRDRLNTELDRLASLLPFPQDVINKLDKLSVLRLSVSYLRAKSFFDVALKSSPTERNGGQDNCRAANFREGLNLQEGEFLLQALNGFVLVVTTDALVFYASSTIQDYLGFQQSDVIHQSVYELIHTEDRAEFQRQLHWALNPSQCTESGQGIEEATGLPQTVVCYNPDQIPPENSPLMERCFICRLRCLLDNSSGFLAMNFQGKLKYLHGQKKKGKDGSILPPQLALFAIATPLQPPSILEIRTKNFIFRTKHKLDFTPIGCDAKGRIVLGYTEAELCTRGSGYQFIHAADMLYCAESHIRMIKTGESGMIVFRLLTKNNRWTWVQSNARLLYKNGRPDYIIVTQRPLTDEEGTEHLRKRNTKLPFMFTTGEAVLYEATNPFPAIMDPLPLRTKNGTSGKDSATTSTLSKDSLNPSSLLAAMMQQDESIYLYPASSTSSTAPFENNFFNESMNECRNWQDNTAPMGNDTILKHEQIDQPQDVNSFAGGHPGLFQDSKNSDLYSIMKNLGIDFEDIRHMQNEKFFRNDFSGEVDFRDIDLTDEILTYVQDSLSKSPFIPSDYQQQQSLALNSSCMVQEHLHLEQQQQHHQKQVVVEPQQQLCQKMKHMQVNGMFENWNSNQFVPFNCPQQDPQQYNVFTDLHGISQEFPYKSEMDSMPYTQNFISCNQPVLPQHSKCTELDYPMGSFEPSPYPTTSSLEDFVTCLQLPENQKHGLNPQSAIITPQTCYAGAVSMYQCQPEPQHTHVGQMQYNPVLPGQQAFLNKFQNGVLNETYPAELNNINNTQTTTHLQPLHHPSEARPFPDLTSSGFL
Sequence of Peroxisome proliferator-activated receptor gamma (Homo sapiens) (P37231 whole entry, looked up): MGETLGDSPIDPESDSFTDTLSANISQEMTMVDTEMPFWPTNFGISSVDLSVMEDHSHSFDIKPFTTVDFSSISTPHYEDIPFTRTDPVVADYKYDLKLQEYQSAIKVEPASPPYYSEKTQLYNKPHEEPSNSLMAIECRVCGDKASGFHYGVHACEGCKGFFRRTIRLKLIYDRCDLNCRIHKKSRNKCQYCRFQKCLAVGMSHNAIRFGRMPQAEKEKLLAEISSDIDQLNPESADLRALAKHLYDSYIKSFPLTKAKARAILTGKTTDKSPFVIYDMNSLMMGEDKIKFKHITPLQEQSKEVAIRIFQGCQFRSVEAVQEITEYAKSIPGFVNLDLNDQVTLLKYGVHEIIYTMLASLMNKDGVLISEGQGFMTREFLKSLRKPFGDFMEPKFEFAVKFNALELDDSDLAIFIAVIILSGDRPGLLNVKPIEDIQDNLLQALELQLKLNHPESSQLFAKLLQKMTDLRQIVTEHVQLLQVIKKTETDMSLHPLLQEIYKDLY
Sequence of Vitamin D3 receptor (Homo sapiens) (P11473 whole entry, looked up): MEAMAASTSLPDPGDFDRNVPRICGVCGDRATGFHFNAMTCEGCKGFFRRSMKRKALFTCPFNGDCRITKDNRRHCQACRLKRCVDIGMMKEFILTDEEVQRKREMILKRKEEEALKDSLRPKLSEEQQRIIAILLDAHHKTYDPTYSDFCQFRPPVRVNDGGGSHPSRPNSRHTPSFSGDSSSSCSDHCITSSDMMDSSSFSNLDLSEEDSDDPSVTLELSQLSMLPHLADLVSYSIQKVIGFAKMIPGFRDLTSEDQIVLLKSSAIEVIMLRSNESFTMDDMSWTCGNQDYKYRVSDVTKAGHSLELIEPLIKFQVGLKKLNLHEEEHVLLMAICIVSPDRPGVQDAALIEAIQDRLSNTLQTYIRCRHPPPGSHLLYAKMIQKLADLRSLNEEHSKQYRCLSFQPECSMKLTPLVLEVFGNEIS
Sequence of Peroxisome proliferator-activated receptor delta (Homo sapiens) (Q03181 whole entry, looked up): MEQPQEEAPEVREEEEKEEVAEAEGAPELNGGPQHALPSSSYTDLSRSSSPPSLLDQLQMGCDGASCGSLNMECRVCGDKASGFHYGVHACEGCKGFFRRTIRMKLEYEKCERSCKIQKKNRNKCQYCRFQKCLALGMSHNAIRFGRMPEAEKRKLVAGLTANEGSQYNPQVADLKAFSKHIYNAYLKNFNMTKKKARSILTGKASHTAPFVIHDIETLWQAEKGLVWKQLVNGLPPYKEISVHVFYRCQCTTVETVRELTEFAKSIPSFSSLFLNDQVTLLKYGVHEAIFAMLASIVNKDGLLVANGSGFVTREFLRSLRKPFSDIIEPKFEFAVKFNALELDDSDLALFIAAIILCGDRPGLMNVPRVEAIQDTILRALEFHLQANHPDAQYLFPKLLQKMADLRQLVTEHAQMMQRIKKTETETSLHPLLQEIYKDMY

In the case of `NS(=O)(=O)c1ccccc1Cl`, the Potency result in test [1], in test [2], in test [3], in [5], in test [6] and in test [10] was “inactive” each time. The Potency entry in test [11] and in test [12] was “inactive” each time. Besides, the compound was classed as inactive in [4], in [7], in [8], in test [9] and in test [13].
For the compound `O=C(O)CNC(=O)c1ccc([N+](=O)[O-])cc1`, the Potency entry in test [1], in test [2], in [3], in [5], in [6] and in [15] was “inactive” throughout. Moreover, the Potency result in test [11], in [17] and in [12] was “inactive” each time. Besides, the outcome in test [4], in [14], in test [7], in test [8], in test [9] and in [16] was inactive. Besides, the result in test [18] and in [13] was inactive.
Take `C[N+](C)(C)CCCCCC[N+](C)(C)C`: the Potency result in [1], in [2], in test [3], in test [5], in [6] and in test [15] was “inactive” throughout. Further, the Potency entry in [10], in test [11], in test [17] and in test [12] was “inactive” each time. Besides, the compound was classed as inactive in test [4], in [14], in [8], in [9], in [16] and in test [18].
Regarding `COCCCOCCCOC`, the Potency result in test [1], in [2], in test [3], in [6], in test [15] and in test [10] was “inactive” throughout. Also, the Potency entry in test [11], in test [17] and in test [12] was “inactive” throughout. Further, the outcome in [4], in test [14], in [7], in [8], in test [9] and in [16] was inactive. The call in test [18], in test [13] and in test [19] was inactive.
As to `CCSC(=O)N(CC(C)C)CC(C)C`, the Potency entry in [1], in test [2], in [3], in test [5], in test [6] and in test [15] was “inactive” each time. In addition, the Potency result in test [10], in [11], in test [17] and in test [12] was “inactive” in each case. Moreover, the compound was classed as inactive in test [4], in [14], in test [7], in [8], in test [13] and in test [19].
As to `C=C(C)C(=O)OCCCCCCCC(C)C`, the Potency entry in test [1], in test [2], in test [3], in test [5], in test [6] and in test [15] was “inactive” in each case. The Potency result in test [10], in test [17] and in [12] was “inactive” each time. Moreover, the compound was classed as inactive in [4], in test [14], in test [7], in test [13] and in test [19].
For `Oc1ccc(C2CNCCc3c2cc(O)c(O)c3Cl)cc1` (stereo unspecified), the Potency entry in test [1], in test [2], in test [3], in test [6], in [15] and in test [10] was “inactive” in each case. Further, the Potency entry in [17] and in test [12] was “inactive” each time. Also, the call in test [4], in test [14], in test [13] and in test [19] was inactive.
`O=C(O)CCCl`: the Potency result in [1], in test [2], in test [3], in test [5], in [6] and in test [15] was “inactive” each time. Also, the Potency result in test [17] and in [12] was “inactive” throughout. For the same compound, the call in test [4], in [14], in test [7] and in [13] was inactive.
For `C=C[Si](OC(=C)C)(OC(=C)C)OC(=C)C`, the Potency result in test [1], in test [2], in test [3], in test [20], in test [5] and in test [6] was “inactive” each time. In addition, the Potency entry in test [15], in [10], in test [11], in test [17] and in test [12] was “inactive” each time. In addition, the result in [14], in test [7], in test [8], in [9], in [16] and in [18] was inactive. For the same compound, the call in test [13] and in test [19] was inactive.
`CO[C@]12C[C@@H](COC(=O)c3cncc(Br)c3)CN(C)[C@@H]1Cc1cn(C)c3cccc2c13`: the Potency result in test [1], in test [3], in [5], in [6], in test [15] and in [10] was “inactive” in each case. In addition, the Potency result in test [17] and in test [12] was “inactive” in each case. Further, the Potency in test [2] is 29.8 µM (active). For the same compound, the call in [4], in test [14], in test [7], in test [8] and in [13] was inactive.
